These results are taken from PubChem BioAssay (Tox21).

The source made the active and inactive calls. Calls come from the whole dose curve.
% is set by controls: 0 for no effect and ±100 for the full control effect.

Chain of Thyrotropin-releasing hormone receptor (Homo sapiens) (P34981 whole entry, looked up): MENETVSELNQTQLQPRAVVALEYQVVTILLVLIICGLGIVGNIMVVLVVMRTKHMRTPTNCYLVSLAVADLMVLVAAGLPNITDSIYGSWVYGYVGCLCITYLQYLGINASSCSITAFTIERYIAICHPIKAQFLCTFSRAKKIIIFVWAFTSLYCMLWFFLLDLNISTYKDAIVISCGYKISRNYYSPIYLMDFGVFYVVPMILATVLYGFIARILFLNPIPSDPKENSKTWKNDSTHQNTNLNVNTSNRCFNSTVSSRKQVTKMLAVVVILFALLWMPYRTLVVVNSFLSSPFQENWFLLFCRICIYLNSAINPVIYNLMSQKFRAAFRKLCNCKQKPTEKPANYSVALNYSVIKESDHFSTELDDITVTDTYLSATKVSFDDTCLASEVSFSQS

In this test the target is Thyrotropin-releasing hormone receptor (Homo sapiens) (UniProt P34981). Briefly: qHTS assay to identify small molecule agonists of the thyrotropin-releasing hormone receptor (TRHR) signaling pathway (AID 1346891).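 Note: HEK293 cells expressing TRHR with calcium dye readout.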 As to conditions: TRHR-HEK293 calcium fluorescence, agonist mode; series mostly up to 57.6 µM. The source says:
National Center for Advancing Translational Sciences [NCATS] NIH Chemical Genomics Center [NCGC] U.S. Environmental Protection Agency [EPA] National Institutes of Environmental Health Sciences [NIEHS] National Toxicology Program [NTP] Assay overview: Thyrotropin-releasing hormone (TRH) receptor (TRHR) is a G-protein-coupled receptor which binds the tripeptide thyrotropin releasing hormone. TRHR is found in the brain and, when bound by TRH, acts (through phospholipase C) to increase intracellular inositol trisphosphate. It plays a crucial role in the anterior pituitary where it controls the synthesis and secretion of thyroid stimulating hormone and prolactin. The TRHR-Hek293 assay is a cell-based assay, and it has the potential to screen G protein-coupled receptors. A compound/drug can either activate (agonist) or suppress (antagonist) GPCRs that can be monitored by levels of intracellular calcium. Using this assay, the Tox21 10K compound library was screened to identify potential TRHR agonists.
Assay Protocol Summary: The TRHR-Hek293 cells were dispensed at 1500cells/4uL/well in 1536-well black-clear bottom plates using a Multidrop dispenser. After the assay plates were incubated at a 37 C/5% CO2 incubator for 18 hours, 4 uL of Dye-Loading Solution was added to each well. The plates were incubated at 37 C for 2 hours. For agonist mode, 23 nL of compounds dissolved in DMSO, positive controls or DMSO only was transferred to the assay plate by a pin tool. The fluorescence intensity in the plates was measured using FDSS 7000EX kinetic plate reader for 3 min at 1 sec intervals. Each test compound was measured at 15 concentrations and in triplicates.
A general note: In qHTS, concentration-response curves come from the screen itself.
For `Cc1ccc(C(=O)O)cc1[N+](=O)[O-]`, the result was inactive.
Still for that read-out and setting: under `O=NN(CCCl)C(=O)NC1CCCCC1` stands “inactive”; under `CCCCCC(C)O` (stereo not given), “inactive”; under `CC1(C)Cc2cccc(N)c2O1`, “inactive”.
For the molecule `CCCCOCCOC(=O)COc1ccc(Cl)cc1Cl`, the outcome was inactive.
The same measure, in the same setting: under `O=C(O)[C@H](O)c1ccccc1` stands “inactive”; under `N#Cc1ccccc1O`, “inactive”; under `CC(C)NCC(O)c1ccc2ccccc2c1` (stereo not given), “inactive”.
Regarding `N[C@@H](CSCCCO)C(=O)O`, the activation is -0.038% [at 11.8 µM] (inactive).
As for `OC1(c2ccc(Cl)cc2)CCNCC1`, the result was inactive.
As to `CC1(C)CC(OC(=O)CCCCCCCCC(=O)OC2CC(C)(C)NC(C)(C)C2)CC(C)(C)N1`, the activation is 0.325% [at 11.8 µM] (inactive).
Consider `CC1=NN(c2ccc(S(=O)(=O)O)cc2)C(=O)C1`, for which the outcome was inactive.
Same read-out and setting: under `CC(Oc1cc(Cl)ccc1Cl)C(=O)O` (stereo not given) stands “inactive”; under `CCCCOCC(C)O` (stereo not given), “inactive”; under `CC(=O)C1C(=O)C=C(C)OC1=O` (stereo not given), “inactive”.
Still for that read-out and setting: under `COc1nc(N)nc2nc[nH]c12` stands “inactive”; under `CC1(C)[C@H]2CC[C@](C)(C2)[C@H]1O`, “inactive”; under `Cc1ccc(C)c([N+](=O)[O-])c1`, “inactive”.
As to `CC(C)[C@H]1CC[C@H](C)C[C@@H]1O`, the result was inactive.
Still for that read-out and setting: under `C=CCN1C[C@H](C(=O)N(CCCN(C)C)C(=O)NCC)C[C@@H]2c3cccc4[nH]cc(c34)C[C@H]21` stands “inactive”.
Regarding `COP(=O)(O)OP(=O)(O)OC`, the result was inactive.
Same read-out and setting: under `CC(C)C1OCCN1CCOC(=O)NCCCCCCNC(=O)OCCN1CCOC1C(C)C` (stereo not given) stands “inactive”.
In the case of `CCO[Si](CC)(OCC)OCC`, the result was inactive.
On to `CC12CCC(C1)C(C)(C)C2O` (stereo not given), for which the outcome was inactive.
Same read-out and setting: under `CC1c2ccccc2CN1NC(=O)c1ccc(Cl)c(S(N)(=O)=O)c1` (stereo not given) stands “inactive”; under `CC(=O)OC(C)=O`, “inactive”.
Consider `CO[C@@]1(NC(=O)Cc2cccs2)C(=O)N2C(C(=O)O)=C(COC(N)=O)CS[C@@H]21`, for which the result was inactive.
Regarding `Cc1c(NC(=O)c2cccnc2)c(=O)n(-c2ccccc2)n1C`, the result was inactive.
Same read-out and setting: under `CC1=C(C(=O)O)N2C(=O)[C@@H](NC(=O)[C@H](N)c3ccccc3)[C@H]2SC1` stands “inactive”; under `O=C1OCCO1`, “inactive”; under `Cc1c(C(=O)c2c[nH]n(C)c2=O)ccc(S(C)(=O)=O)c1C1=NOCC1`, “inactive”.
For the molecule `O=C=NCC1CCCC(CN=C=O)C1` (stereo not given), the result was inactive.
As to `CCn1cc(C(=O)O)c(=O)c2cnc(N3CCCC3)nc21`, the activation was -0.507% [at 5.23 µM] (inactive).
For `O=C(CN1CCNCC1)NC1CCCCC1`, the outcome was inactive.
Same read-out and setting: under `C=CCCCCCCCC` stands “inactive”.
The same measure, in the same setting: under `CC(=O)O[C@H]1C[C@@H]2CC[C@@]1(C)C2(C)C` stands “inactive”; under `CO[Si](CCCn1c(=O)n(CCC[Si](OC)(OC)OC)c(=O)n(CCC[Si](OC)(OC)OC)c1=O)(OC)OC`, “inactive”.
Still for that read-out and setting: under `O=C1NC(c2ccccc2)(c2ccccc2)C(=O)N1COP(=O)(O)O` stands “inactive”; under `CCCCOC(=O)C(C)O` (stereo not given), “inactive”; under `CC(=O)OCC(=O)Nc1cc(C#N)cc(NC(=O)COC(C)=O)c1Cl`, “inactive”.
